# Measurements published in ChEMBL document CHEMBL3988442, “University of Dundee, Small-Polar-MMV Screening Library” (2021).
# For some of these results: Measured potencies and affinities stand elsewhere.
# Tests used:
# Parameters in all cases: scale not given: direction of the effect not stated beside the values
# [1] = target: Protein translocase subunit SecA (Escherichia coli (strain K12)) (UniProt P10408); experiment: Assay to Identify E. coli SecA ATPase Inhibitors; format: functional; conditions: 30 µM
# [2] = target: T1, Ubiquitin-activating enzyme e1, putative (Leishmania donovani (strain BPK282A1)) (UniProt E9BSI1); experiment: Leishmania donovani Ubiquitin Activating Enzyme (LdE1); format: functional; conditions: 30 µM
# T1 sequence (whole entry): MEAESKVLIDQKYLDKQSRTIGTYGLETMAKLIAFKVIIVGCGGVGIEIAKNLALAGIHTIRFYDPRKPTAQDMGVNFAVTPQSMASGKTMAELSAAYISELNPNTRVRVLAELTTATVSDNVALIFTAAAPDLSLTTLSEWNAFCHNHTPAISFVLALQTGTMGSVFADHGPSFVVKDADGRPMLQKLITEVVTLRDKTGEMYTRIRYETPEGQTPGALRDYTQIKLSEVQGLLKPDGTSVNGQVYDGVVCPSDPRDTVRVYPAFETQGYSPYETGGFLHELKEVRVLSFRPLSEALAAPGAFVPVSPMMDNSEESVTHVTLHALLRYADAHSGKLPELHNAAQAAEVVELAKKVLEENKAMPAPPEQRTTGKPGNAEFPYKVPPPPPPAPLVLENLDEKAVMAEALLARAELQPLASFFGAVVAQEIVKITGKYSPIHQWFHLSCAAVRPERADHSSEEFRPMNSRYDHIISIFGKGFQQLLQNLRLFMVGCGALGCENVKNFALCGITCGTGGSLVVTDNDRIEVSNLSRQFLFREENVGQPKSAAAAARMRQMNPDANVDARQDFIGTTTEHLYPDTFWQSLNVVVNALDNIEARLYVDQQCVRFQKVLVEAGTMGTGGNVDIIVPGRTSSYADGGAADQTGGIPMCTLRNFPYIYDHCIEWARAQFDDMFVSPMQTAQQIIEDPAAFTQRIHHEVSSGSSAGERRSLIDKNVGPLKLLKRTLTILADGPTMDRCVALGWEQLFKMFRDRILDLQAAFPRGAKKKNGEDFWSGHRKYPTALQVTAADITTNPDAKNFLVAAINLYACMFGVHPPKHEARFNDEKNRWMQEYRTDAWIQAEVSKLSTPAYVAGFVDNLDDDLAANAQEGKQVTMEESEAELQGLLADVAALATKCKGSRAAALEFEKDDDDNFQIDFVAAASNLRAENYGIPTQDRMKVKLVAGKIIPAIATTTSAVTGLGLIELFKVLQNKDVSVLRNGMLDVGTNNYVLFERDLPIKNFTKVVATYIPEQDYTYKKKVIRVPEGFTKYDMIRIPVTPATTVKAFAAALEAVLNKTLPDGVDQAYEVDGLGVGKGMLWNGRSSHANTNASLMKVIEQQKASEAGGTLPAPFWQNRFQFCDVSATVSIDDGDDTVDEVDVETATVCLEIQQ
# [3] = target: AMP-activated protein kinase, AMPK (Homo sapiens) (UniProt P54646+O43741+P54619+Q9UGJ0+Q9Y478+Q13131+Q9UGI9); experiment: AMP-dependent Kinase enzyme assay. An in vitro enzyme assay that detects ADP turnover that is directly proportional to AMPK activity. This uses naive AMPK that is activated during the assay with MK-8722; format: functional; conditions: 30 µM
# [4] = target: Sialic acid-binding Ig-like lectin 9 (Homo sapiens) (UniProt Q9Y336); experiment: Hs-Siglec9 ALPHAscreen SOP 20170721; conditions: 10 µM
# Trypanosoma cruzi = experiment: Trypanosoma cruzi phosphomannomutase and mannose-1-phosphate guanylyltransferase assay; format: functional; conditions: 10 µM
# [5] = target: T2, Arginase-2, mitochondrial (Homo sapiens) (UniProt P78540); experiment: in vitro enzyme assay to detect the production of urea directly proportional to the activity of Arginase II; format: functional; conditions: 33.3 µM; further: in the data most compounds retested in dose-response had high values
# T2 sequence (whole entry): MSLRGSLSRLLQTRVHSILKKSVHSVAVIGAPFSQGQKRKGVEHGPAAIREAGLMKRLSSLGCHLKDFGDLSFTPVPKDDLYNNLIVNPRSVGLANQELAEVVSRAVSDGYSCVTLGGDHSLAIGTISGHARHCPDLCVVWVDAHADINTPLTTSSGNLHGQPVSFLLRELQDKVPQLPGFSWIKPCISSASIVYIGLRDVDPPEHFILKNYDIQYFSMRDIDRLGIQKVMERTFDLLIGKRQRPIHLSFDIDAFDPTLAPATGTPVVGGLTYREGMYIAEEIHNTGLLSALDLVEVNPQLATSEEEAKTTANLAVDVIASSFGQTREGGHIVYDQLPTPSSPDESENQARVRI
# [6] = target: T3, Proteasome subunit beta (Trypanosoma cruzi) (UniProt O96673); experiment: Trypanosoma cruzi proteasome chymotrypsin-like activity (TcProtChymo) assay.; further: in the data most compounds retested in dose-response had high values; format: functional; conditions: 9.37 µM
# T3 sequence (whole entry): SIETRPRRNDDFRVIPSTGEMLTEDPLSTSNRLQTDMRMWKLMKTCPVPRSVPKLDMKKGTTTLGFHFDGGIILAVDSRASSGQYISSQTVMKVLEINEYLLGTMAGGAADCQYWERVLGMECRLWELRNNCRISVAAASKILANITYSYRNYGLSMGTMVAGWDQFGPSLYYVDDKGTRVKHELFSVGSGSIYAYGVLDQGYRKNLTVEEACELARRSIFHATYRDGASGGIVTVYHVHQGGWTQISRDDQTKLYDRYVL
# Homo sapiens = species: Homo sapiens; experiment: To identify inhibition of the IFN signalling (Jak-Stat) pathway via expression of an eGFP reporter gene under the control of an IFN-stimulated response element (ISRE) containing MxA promoter.; format: functional; conditions: 30 µM
# [7] = target: T4, Tyrosyl-tRNA synthetase, putative (Trypanosoma cruzi (strain CL Brener)) (UniProt Q4DSP6); experiment: Trypanosoma cruzi tyrosyl tRNA synthetase (TcYRS) _High Tyrosine SOP; format: functional; conditions: 30 µM; further: in the data most compounds retested in dose-response had high values
# T4 sequence (whole entry): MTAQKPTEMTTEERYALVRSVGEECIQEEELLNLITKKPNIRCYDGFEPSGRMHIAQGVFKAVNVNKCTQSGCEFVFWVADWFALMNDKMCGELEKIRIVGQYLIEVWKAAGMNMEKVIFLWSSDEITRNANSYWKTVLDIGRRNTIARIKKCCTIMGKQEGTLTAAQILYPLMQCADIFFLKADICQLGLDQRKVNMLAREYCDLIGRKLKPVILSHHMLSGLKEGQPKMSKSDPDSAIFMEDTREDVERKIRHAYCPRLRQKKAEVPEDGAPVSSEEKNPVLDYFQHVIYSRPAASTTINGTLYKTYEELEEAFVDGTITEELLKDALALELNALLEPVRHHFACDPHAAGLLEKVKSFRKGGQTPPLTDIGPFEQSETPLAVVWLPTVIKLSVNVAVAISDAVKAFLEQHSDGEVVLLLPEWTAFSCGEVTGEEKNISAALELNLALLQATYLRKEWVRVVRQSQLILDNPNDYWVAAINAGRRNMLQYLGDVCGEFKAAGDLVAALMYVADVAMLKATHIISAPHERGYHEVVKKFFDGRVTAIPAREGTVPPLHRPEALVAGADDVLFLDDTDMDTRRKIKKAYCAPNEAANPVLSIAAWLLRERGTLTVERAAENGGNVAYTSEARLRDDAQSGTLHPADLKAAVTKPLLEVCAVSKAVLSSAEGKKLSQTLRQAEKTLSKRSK
# [8] = target: T4, Tyrosyl-tRNA synthetase, putative (Trypanosoma cruzi (strain CL Brener)); experiment: Trypanosoma cruzi tyrosyl tRNA synthetase (TcYRS) SOP; format: functional; conditions: 30 µM
# [9] = target: Chromo domain-containing protein 1 (Saccharomyces cerevisiae (strain ATCC 204508 / S288c) (Baker's yeast)) (UniProt P32657); experiment: ScCHD-1 Enzyme Inhibition Assay; format: functional; conditions: 30 µM; further: in the data most compounds retested in dose-response had high values
# Chain of Chromo domain-containing protein 1 (Saccharomyces cerevisiae (strain ATCC 204508 / S288c) (Baker's yeast)) (P32657 whole entry, the tested form may be a part): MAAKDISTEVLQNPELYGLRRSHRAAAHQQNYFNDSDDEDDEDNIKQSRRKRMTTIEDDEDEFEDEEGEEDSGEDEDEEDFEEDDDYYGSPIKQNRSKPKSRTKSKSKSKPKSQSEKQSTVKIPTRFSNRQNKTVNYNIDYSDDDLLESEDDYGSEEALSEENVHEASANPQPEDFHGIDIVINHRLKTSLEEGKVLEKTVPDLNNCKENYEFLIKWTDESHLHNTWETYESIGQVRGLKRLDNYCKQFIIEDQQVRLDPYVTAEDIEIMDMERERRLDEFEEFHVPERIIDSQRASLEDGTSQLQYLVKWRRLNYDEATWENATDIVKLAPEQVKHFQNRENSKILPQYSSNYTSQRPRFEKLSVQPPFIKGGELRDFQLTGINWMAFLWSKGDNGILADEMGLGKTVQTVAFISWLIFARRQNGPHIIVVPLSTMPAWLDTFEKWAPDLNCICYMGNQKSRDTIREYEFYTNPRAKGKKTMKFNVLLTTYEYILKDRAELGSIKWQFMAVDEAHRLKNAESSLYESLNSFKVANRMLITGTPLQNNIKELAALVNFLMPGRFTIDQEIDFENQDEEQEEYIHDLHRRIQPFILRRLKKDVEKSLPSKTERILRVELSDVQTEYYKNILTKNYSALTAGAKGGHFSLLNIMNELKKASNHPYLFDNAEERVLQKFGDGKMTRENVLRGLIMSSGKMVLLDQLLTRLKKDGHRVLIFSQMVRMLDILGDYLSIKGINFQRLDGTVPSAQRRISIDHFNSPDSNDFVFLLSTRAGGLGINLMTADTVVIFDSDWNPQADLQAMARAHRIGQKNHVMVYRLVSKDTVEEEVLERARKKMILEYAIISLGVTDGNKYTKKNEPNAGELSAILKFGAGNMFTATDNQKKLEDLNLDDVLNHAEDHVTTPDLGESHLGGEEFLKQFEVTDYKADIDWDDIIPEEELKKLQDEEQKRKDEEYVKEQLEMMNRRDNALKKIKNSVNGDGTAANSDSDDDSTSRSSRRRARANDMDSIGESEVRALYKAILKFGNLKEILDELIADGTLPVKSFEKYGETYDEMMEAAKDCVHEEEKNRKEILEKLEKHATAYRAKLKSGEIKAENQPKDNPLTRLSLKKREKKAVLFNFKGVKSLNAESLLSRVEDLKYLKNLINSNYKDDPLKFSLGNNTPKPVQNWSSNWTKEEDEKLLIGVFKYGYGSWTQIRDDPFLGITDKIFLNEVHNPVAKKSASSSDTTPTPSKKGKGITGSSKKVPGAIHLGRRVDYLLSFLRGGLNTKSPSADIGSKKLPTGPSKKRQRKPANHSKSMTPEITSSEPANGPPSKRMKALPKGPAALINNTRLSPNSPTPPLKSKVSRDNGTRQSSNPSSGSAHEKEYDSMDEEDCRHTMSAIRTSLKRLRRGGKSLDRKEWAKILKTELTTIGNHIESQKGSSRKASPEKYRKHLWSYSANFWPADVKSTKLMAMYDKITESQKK
# Chain of Protein translocase subunit SecA (Escherichia coli (strain K12)) (P10408 whole entry): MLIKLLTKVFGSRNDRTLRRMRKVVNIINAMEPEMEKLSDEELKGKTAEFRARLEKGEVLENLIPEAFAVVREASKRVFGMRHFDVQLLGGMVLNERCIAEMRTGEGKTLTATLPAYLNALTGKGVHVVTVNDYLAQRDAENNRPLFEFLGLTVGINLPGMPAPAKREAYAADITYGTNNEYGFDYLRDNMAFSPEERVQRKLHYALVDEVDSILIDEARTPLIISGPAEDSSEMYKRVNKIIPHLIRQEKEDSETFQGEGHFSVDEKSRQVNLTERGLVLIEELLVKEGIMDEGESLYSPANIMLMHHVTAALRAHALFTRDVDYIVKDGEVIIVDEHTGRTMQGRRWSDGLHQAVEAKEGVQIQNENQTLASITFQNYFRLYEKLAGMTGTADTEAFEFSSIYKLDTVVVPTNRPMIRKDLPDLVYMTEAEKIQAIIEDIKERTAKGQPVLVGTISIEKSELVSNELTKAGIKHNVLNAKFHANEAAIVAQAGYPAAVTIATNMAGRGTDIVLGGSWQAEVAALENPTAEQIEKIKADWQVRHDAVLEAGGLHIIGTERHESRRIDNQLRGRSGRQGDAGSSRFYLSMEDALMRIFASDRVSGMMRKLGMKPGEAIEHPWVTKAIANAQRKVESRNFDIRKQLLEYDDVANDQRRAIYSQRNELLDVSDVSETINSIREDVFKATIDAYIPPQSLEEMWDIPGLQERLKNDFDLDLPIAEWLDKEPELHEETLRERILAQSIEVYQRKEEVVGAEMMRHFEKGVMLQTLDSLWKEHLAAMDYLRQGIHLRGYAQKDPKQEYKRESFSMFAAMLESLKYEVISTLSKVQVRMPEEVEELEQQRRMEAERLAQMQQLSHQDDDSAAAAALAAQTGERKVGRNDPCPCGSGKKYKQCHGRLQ
# Chain of Sialic acid-binding Ig-like lectin 9 (Homo sapiens) (Q9Y336 whole entry): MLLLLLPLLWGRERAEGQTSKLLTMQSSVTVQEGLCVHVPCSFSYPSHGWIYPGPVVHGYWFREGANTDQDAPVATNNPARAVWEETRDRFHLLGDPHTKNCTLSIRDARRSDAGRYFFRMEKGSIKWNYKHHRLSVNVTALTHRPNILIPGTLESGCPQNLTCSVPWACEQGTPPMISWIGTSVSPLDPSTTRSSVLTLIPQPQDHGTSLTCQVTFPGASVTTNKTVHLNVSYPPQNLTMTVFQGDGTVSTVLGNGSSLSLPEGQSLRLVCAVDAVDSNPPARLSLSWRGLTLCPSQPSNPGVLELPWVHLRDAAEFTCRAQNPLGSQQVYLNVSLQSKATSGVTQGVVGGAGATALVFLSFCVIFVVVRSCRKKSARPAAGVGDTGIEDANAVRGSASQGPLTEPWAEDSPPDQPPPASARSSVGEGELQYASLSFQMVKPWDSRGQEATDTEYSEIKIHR
Compound,Percent Effect [1],Percent Effect [2],Percent Effect [3],Percent Effect [4],Percent Effect (Trypanosoma cruzi),Percent Effect [5],Percent Effect [6],Percent Effect (Homo sapiens),Percent Effect [7],Percent Effect [8],Percent Effect [9]
Cc1nc(CN(Cc2cccs2)C2CCS(=O)(=O)C2)oc1C (configuration not stated),-3.68%,15.8%,-1.59%,1.17%,-3.27%,2.16%,6.85%,-8.22%,5.42%,23.5%,1.43%
CC(C)c1noc(CN2CCN(C(=O)c3ccccc3F)CC2)n1,-4.33%,13.5%,-4.45%,3.5%,-2.32%,-3.88%,6.82%,23.6%,7.92%,18.3%,0.419%
Cc1nc(CN(C)C(=O)Nc2cnn(CC3CCCO3)c2)cs1 (configuration not stated),-3.47%,-5.41%,-27.6%,1.65%,-0.965%,0.952%,5.86%,15%,-6.88%,-9.76%,0.495%
Cc1cc(CNC(=O)N2CCCN(Cc3ccccc3)CC2)no1,-3.91%,12.7%,-1.73%,0.846%,-5.38%,-2.66%,10.7%,18.1%,2.46%,11.4%,-4.24%
CSCC(=O)N1CCCC(n2ccnc2C(C)C)C1 (configuration not stated),-0.321%,15.8%,-1.19%,-13.5%,-6.63%,5.4%,6.01%,-1.49%,8.37%,18.5%,-9.2%
CC(C)c1noc(CCCC(=O)N2CCC(Cc3cccnc3)CC2)n1,1.54%,-2.53%,1.06%,8.41%,-6.14%,4.18%,-2.05%,16.4%,0.493%,-3.8%,-3.44%
COc1ccc(C2=CCN(C(=O)CN(C)Cc3ccoc3)CC2)cc1,-6.75%,7.59%,-2.65%,5.81%,11.6%,-5.32%,10.4%,28.5%,8.37%,21.5%,-11.7%
CC(=O)NC1CCCN(C(=O)NCc2ccc(-c3ccn[nH]3)cc2)C1 (configuration not stated),-4.57%,21.1%,2.99%,-2.61%,3.83%,0%,12.4%,-12.3%,8.37%,23.5%,-8.05%
CCc1nccn1C1CCCN(C(=O)c2cn3c(C)cccc3n2)C1 (configuration not stated),-5.71%,10.5%,-0.577%,8.35%,3.6%,-9.47%,6.04%,-0.411%,3.19%,15.6%,-1.12%
CCC(=O)Nc1ccc2c(c1)CN(C(=O)c1ccco1)CC2,-1.48%,15.6%,8.06%,-13%,-1.48%,-1.94%,9.4%,33.1%,3.17%,14.1%,-8.67%
CN1CC(=O)N(c2ccsc2)CC12CCN(S(C)(=O)=O)C2 (configuration not stated),-4.15%,0%,-4.23%,-4.81%,6.84%,-2.5%,20%,-12.5%,3.96%,11%,-0.42%
Cc1cc(C)n(C2CCCN(C(=O)c3cc(C4CC4)on3)C2)n1 (configuration not stated),-4.93%,5.2%,-0.0913%,-0.636%,4.41%,-1.05%,13.8%,-1.26%,1.91%,9.41%,-18.6%
Fc1ccc(CN2CCCC(Cn3cncn3)C2)c2ncccc12 (configuration not stated),-5.33%,5.2%,-0.904%,8.63%,1.67%,-1.38%,12.2%,-1.67%,5.38%,11.1%,1.09%
Cn1cnc2c1C(COCc1cccnc1)N(Cc1ccccn1)CC2 (configuration not stated),-3.69%,8%,-12.6%,2.61%,7.53%,-51.8%,5.47%,3.9%,4.17%,-55%,-7.17%
Cn1ccnc1CNC(=O)N1CCCC(Cc2nccn2C)C1 (configuration not stated),-8.83%,-2.7%,9.59%,-1.15%,-3.71%,-0.833%,2.28%,-4.83%,10.9%,1.22%,1.72%
CC(=O)N1CCC(C(=O)NCCN2CCCCC2)CC1,-1.49%,9.72%,-3.56%,-2.74%,0.875%,1.77%,17.5%,-6.46%,4.21%,5.13%,-2.32%
Cc1cc(C)cc(-c2cccc(CC3(C(=O)O)CCOCC3)c2)c1,-0.147%,4.05%,37.7%,5.76%,-8.1%,-9.05%,15.1%,31.5%,-26.9%,-45.5%,-6.99%
